# Inconclusive results are not listed. Activity calls are given as the source filed them. Rule for the calls: active = hit-call score of the fitted dose curve at least 0.9, where 1 is the maximum; inconclusive = response in the unintended direction; inactive = score below 0.9.
# Assay: CCTE_Simmons_CellTiterGLO_HEK293T: Viability Assessment in CCTE's Assays for Thyroperoxidase (TPO) Inhibition, Simmons Lab (AID 2283665);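 for AC50: cells exposed to compound for 24 h before readout; actives reduce ATP signal below DMSO vehicle meaning cytotoxicity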
# Procedure: CCTE_Simmons_CellTiterGLO_HEK293T is a cell-based, single-readout assay that uses HEK293T, a human kidney cell line, with measurements taken at 24 hours after chemical dosing in a 384-well plate.CCTE_Simmons_CellTiterGLO_HEK293T is the assay component measured from the CCTE_Simmons_CellTiterGLO_HEK293T assay. It is designed to make measurements of ATP content, a form of viability reporter, as detected with bioluminescence signals by Luciferase-coupled ATP quantitation technology. This is a secondary cytotoxicity assay to CCTE_Simmons_AUR_TPO to estimate a cellular tolerance limit.Data from the assay component CCTE_Simmons_CellTiterGLO_HEK293T was analyzed at the endpoint, CCTE_Simmons_CellTiterGLO_HEK293T, in the positive analysis fitting direction relative to DMSO as the negative control and baseline of activity. Using a type of viability reporter, measures of ATP content for loss-of-signal activity can be used to understand the viability. This assay was run in parallel with aeid 1508 as a means of indicating the range of chemical cytotoxicity or reactivity. To generalize the intended target to other relatable targets, this assay endpoint is annotated to the cell cycle intended target family, where the subfamily is cytotoxicity.
# Human HEK293T cells (GenHunter; Nashville, Tennessee) were seeded overnight in 384-well, solid white assay plates (Greiner, BioExpress) at a density of 10 000 cells per well in 65 ul Dulbecco's Modified Eagle Medium (Life Technologies; Carlsbad, California) supplemented with 1% fetal bovine serum (HyClone; Logan, Utah). Test compounds were administered using the HDRT as described earlier to achieve a 0.5% final DMSO concentration. Cells were then incubated at 37C for 24 hr in a humidified 5% CO2 incubator. Cell Titer Glo (Promega; Madison, WI) reagent (25 ul) was then added by the BioTek MicroFlo and microplates were incubated at room temperature in the dark for 20min. Plates were read on a plate reader (FLUOStar Optima) using an endpoint luminescence protocol (top read). Three biological replicates of technical singles were run for every chemical concentration tested. A titrated range of DCNQ served as a positive control on each plate of the cytotoxicity screening assay.Test chemicals were administered as a titrated series of 8 concentrations from 5 nM up to 87.5 uM [final] for 24 hours prior to single endpoint detection. Three biological replicates of technical singles were run for every chemical concentration tested. Dimethylsulfoxide [DMSO] was used as the vehicle control. Dichlone [DCNQ] was used as the positive control and was administered as a titrated series of 8 concentrations from 1 nM up to 100 uM [final].
Compound,outcome,AC50
COC(=O)C=C(C)OP(=O)(OC)OC,inactive,
CCOC(=O)CC(SP(=S)(OC)OC)C(=O)OCC (stereo not given),inactive,
CN(C)C(=S)SSC(=S)N(C)C,,40.2 µM (active)
CCOP(=S)(OCC)SCn1c(=O)oc2cc(Cl)ccc21,,67.4 µM (active)
COP(=S)(OC)Oc1nc(Cl)c(Cl)cc1Cl,,85.6 µM (active)
CC1COC(Cn2cncn2)(c2ccc(Oc3ccc(Cl)cc3)cc2Cl)O1 (stereo not given),,27.9 µM (active)
CCCCNC(=O)n1c(NC(=O)OC)nc2ccccc21,inactive,
CCCN(CCC)c1c([N+](=O)[O-])cc(S(N)(=O)=O)cc1[N+](=O)[O-],,27.1 µM (active) [middle of 5 runs]
Oc1ccccc1-c1ccccc1,,97.1 µM (active)
CCCC1COC(Cn2cncn2)(c2ccc(Cl)cc2Cl)O1 (stereo not given),,79.7 µM (active)
C=CCC1=C(C)C(OC(=O)C2C(C=C(C)C)C2(C)C)CC1=O (stereo not given),,54.1 µM (active)
CON(C)C(=O)Nc1ccc(Cl)c(Cl)c1,inactive,
C=CCC1=C(C)[C@@H](OC(=O)[C@@H]2[C@@H](C=C(C)C)C2(C)C)CC1=O,,42.5 µM (active)
CNC(=S)S,inactive,
O=C(Nc1ccccc1)Nc1ccnc(Cl)c1,,53.8 µM (active)

# Source: PubChem BioAssay (EPA / NIEHS)
